The text below walks through data of PMC7862700, “An all-to-all approach to the identification of sequence-specific readers for epigenetic DNA modifications on cytosine”.

The target in the first test is T1, ELF5 (Homo sapiens, UniProt Q9UKW6-2 1-255).
T1 sequence: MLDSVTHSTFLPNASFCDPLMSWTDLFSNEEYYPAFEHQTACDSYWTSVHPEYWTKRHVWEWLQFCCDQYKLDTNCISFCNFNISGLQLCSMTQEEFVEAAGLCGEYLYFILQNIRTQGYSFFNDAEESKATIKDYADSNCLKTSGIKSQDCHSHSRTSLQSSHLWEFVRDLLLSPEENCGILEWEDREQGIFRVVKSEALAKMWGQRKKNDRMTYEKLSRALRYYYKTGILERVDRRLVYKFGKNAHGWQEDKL
The experiment in a line: DAPPL (digital affinity profiling via proximity ligation, sequencing); 10 mM Tris-HCl pH 7.5, 50 mM NaCl, 1 mM DTT, 4% glycerol, room temperature, 30 min; GST-TFs on glutathione beads, 16-mer random dsDNA library, 0.1% formaldehyde crosslink after washing; high values mean tight binding. Particulars: protein: recombinant; tags: N-terminal GST; dsDNA, one strand shown. The method, boiled down: (§1)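 Human transcription factors fused to GST were expressed in yeast, captured on glutathione beads, given DNA barcodes and pooled with a GST-only negative control. Pools were incubated with 200 nmole of a 16-mer random double-stranded DNA library in Tris/NaCl/DTT/glycerol buffer at room temperature for 30 min. They were then washed, crosslinked with 0.1% formaldehyde, proximity-ligated (BsaI/T4 ligase, 1 h, 37 °C), PCR-amplified and sequenced on an Illumina NextSeq500. Binding signal is each 6-mer's read frequency for a factor divided by its frequency for the GST control.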
CGTCCC: the binding signal was 1.31 fold enrichment (6-mer frequency, TF over GST control).

For the sequence CCCTAA, the binding signal was 1.19 fold enrichment (6-mer frequency, TF over GST control).

On to TTCTTG, for which the binding signal was 1.39 fold enrichment (6-mer frequency, TF over GST control).

AACAAG: the binding signal was 1.22 fold enrichment (6-mer frequency, TF over GST control).

As for TGCCTT, the binding signal was 1.39 fold enrichment (6-mer frequency, TF over GST control).

For the sequence TGCATT, the binding signal is 1.25 fold enrichment (6-mer frequency, TF over GST control).

Take CCTTTG: the binding signal was 1.31 fold enrichment (6-mer frequency, TF over GST control).

Take CTCACC: the binding signal was 1.15 fold enrichment (6-mer frequency, TF over GST control).

In the case of AATAGA, the binding signal is 1.11 fold enrichment (6-mer frequency, TF over GST control).

For GAAACG, the binding signal is 1.29 fold enrichment (6-mer frequency, TF over GST control).

In the case of TATAAC, the binding signal was 1.25 fold enrichment (6-mer frequency, TF over GST control).

Take CGTTCA: the binding signal is 1.08 fold enrichment (6-mer frequency, TF over GST control).

On to TGCTGA, for which the binding signal is 1 fold enrichment (6-mer frequency, TF over GST control).

For the sequence ACATGT, the binding signal was 1.12 fold enrichment (6-mer frequency, TF over GST control).

Take TCCGGG: the binding signal is 2.39 fold enrichment (6-mer frequency, TF over GST control).

With GGCCTA, the binding signal was 1.13 fold enrichment (6-mer frequency, TF over GST control).

Consider CGGCAT, for which the binding signal was 1.07 fold enrichment (6-mer frequency, TF over GST control).

In the case of ATACTA, the binding signal is 1.13 fold enrichment (6-mer frequency, TF over GST control).

TCCCCG: the binding signal was 1.24 fold enrichment (6-mer frequency, TF over GST control).

Consider CGAATT, for which the binding signal is 1.17 fold enrichment (6-mer frequency, TF over GST control).

In the case of TGCACT, the binding signal is 1.29 fold enrichment (6-mer frequency, TF over GST control).

Regarding TGATTC, the binding signal is 1.03 fold enrichment (6-mer frequency, TF over GST control).

In the case of TGCGCA, the binding signal is 1.06 fold enrichment (6-mer frequency, TF over GST control).

As for AAGTGC, the binding signal is 1.29 fold enrichment (6-mer frequency, TF over GST control).

As for ATTCAG, the binding signal was 1.08 fold enrichment (6-mer frequency, TF over GST control).

With TGCCTG, the binding signal was 1.27 fold enrichment (6-mer frequency, TF over GST control).

CACCAC: the binding signal was 1.11 fold enrichment (6-mer frequency, TF over GST control).

For the sequence TCCACG, the binding signal was 1.04 fold enrichment (6-mer frequency, TF over GST control).

Take CCTATT: the binding signal was 1.53 fold enrichment (6-mer frequency, TF over GST control).

On to ACCTGA, for which the binding signal was 1.07 fold enrichment (6-mer frequency, TF over GST control).

On to CTTACA, for which the binding signal was 1.35 fold enrichment (6-mer frequency, TF over GST control).

GAATCC: the binding signal is 1.03 fold enrichment (6-mer frequency, TF over GST control).

In the case of ATCACT, the binding signal was 1.27 fold enrichment (6-mer frequency, TF over GST control).

TGGAAA: the binding signal is 1.12 fold enrichment (6-mer frequency, TF over GST control).

Take CTTACC: the binding signal is 1.39 fold enrichment (6-mer frequency, TF over GST control).

As to CCCTGC, the binding signal was 1.2 fold enrichment (6-mer frequency, TF over GST control).

With TGACAC, the binding signal was 1.19 fold enrichment (6-mer frequency, TF over GST control).

With AACCAT, the binding signal is 1.08 fold enrichment (6-mer frequency, TF over GST control).

Turning to CATGAT, the binding signal was 1.1 fold enrichment (6-mer frequency, TF over GST control).

CTAAAA: the binding signal is 1.11 fold enrichment (6-mer frequency, TF over GST control).

Another test concerns the target T2, ETV3 (Homo sapiens, UniProt P41162-2 1-143).
T2 sequence: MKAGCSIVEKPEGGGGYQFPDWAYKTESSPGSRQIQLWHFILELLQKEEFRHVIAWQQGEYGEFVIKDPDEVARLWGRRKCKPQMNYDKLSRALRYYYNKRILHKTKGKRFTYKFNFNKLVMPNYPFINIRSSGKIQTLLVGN
The test is described as above. Particulars: protein: recombinant; tags: N-terminal GST; dsDNA, one strand shown. The method, boiled down:
as §1
Consider CGTCCC, for which the binding signal was 1.41 fold enrichment (6-mer frequency, TF over GST control).

Take CCCTAA: the binding signal was 1.2 fold enrichment (6-mer frequency, TF over GST control).

TTCTTG: the binding signal is 1.47 fold enrichment (6-mer frequency, TF over GST control).

Regarding AACAAG, the binding signal was 1.11 fold enrichment (6-mer frequency, TF over GST control).

Consider TGCCTT, for which the binding signal is 1.31 fold enrichment (6-mer frequency, TF over GST control).

For TGCATT, the binding signal is 1.34 fold enrichment (6-mer frequency, TF over GST control).

Turning to CCTTTG, the binding signal was 1.34 fold enrichment (6-mer frequency, TF over GST control).

Consider CTCACC, for which the binding signal was 1.14 fold enrichment (6-mer frequency, TF over GST control).

Regarding AATAGA, the binding signal was 1.09 fold enrichment (6-mer frequency, TF over GST control).

Turning to GAAACG, the binding signal was 1.28 fold enrichment (6-mer frequency, TF over GST control).

As to TATAAC, the binding signal was 1.25 fold enrichment (6-mer frequency, TF over GST control).

As to CGTTCA, the binding signal was 1.12 fold enrichment (6-mer frequency, TF over GST control).

Regarding TGCTGA, the binding signal was 1.12 fold enrichment (6-mer frequency, TF over GST control).

With ACATGT, the binding signal is 1.16 fold enrichment (6-mer frequency, TF over GST control).

Take TCCGGG: the binding signal is 1.71 fold enrichment (6-mer frequency, TF over GST control).

For the sequence GGCCTA, the binding signal is 1.3 fold enrichment (6-mer frequency, TF over GST control).

Take CGGCAT: the binding signal was 1.19 fold enrichment (6-mer frequency, TF over GST control).

Consider ATACTA, for which the binding signal is 1.14 fold enrichment (6-mer frequency, TF over GST control).

Take TCCCCG: the binding signal is 1.27 fold enrichment (6-mer frequency, TF over GST control).

Consider CGAATT, for which the binding signal was 1.22 fold enrichment (6-mer frequency, TF over GST control).

Take TGCACT: the binding signal is 1.35 fold enrichment (6-mer frequency, TF over GST control).

Take TGATTC: the binding signal was 1.15 fold enrichment (6-mer frequency, TF over GST control).

Turning to TGCGCA, the binding signal was 1.14 fold enrichment (6-mer frequency, TF over GST control).

As for AAGTGC, the binding signal is 1.39 fold enrichment (6-mer frequency, TF over GST control).

With ATTCAG, the binding signal is 1.12 fold enrichment (6-mer frequency, TF over GST control).

With TGCCTG, the binding signal is 1.31 fold enrichment (6-mer frequency, TF over GST control).

CACCAC: the binding signal was 1.11 fold enrichment (6-mer frequency, TF over GST control).

Regarding TCCACG, the binding signal is 1.01 fold enrichment (6-mer frequency, TF over GST control).

For CCTATT, the binding signal was 1.52 fold enrichment (6-mer frequency, TF over GST control).

Consider ACCTGA, for which the binding signal is 1.07 fold enrichment (6-mer frequency, TF over GST control).

Turning to CTTACA, the binding signal is 1.29 fold enrichment (6-mer frequency, TF over GST control).

With GAATCC, the binding signal was 1.14 fold enrichment (6-mer frequency, TF over GST control).

Turning to ATCACT, the binding signal is 1.15 fold enrichment (6-mer frequency, TF over GST control).

With TGGAAA, the binding signal is 1.08 fold enrichment (6-mer frequency, TF over GST control).

For CTTACC, the binding signal was 1.22 fold enrichment (6-mer frequency, TF over GST control).

In the case of CCCTGC, the binding signal was 1.22 fold enrichment (6-mer frequency, TF over GST control).

Take TGACAC: the binding signal was 1.21 fold enrichment (6-mer frequency, TF over GST control).

Take AACCAT: the binding signal was 1.16 fold enrichment (6-mer frequency, TF over GST control).

Consider CATGAT, for which the binding signal is 1.09 fold enrichment (6-mer frequency, TF over GST control).

In the case of CTAAAA, the binding signal was 1.12 fold enrichment (6-mer frequency, TF over GST control).

In a further test the target is ETV6 (Homo sapiens, UniProt P41212 1-452). Described as above. Conditions: protein: recombinant; tags: N-terminal GST; dsDNA, one strand shown. The method, boiled down: as §1
ETV6, sequence (P41212 whole entry): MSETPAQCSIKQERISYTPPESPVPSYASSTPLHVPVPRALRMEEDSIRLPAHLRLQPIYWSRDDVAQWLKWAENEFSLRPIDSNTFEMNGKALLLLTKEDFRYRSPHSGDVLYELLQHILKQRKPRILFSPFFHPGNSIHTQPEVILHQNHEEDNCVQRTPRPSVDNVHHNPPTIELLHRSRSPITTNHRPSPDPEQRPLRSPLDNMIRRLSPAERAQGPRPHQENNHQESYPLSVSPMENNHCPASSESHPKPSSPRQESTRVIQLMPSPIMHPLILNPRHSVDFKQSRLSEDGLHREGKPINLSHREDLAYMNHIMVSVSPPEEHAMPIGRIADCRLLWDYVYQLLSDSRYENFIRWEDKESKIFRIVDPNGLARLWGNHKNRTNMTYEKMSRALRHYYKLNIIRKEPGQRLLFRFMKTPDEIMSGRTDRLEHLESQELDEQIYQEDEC
Consider CGTCCC, for which the binding signal is 1.32 fold enrichment (6-mer frequency, TF over GST control).

In the case of CCCTAA, the binding signal is 1.08 fold enrichment (6-mer frequency, TF over GST control).

Regarding TTCTTG, the binding signal was 1.38 fold enrichment (6-mer frequency, TF over GST control).

For the sequence AACAAG, the binding signal is 1.12 fold enrichment (6-mer frequency, TF over GST control).

Take TGCCTT: the binding signal is 1.23 fold enrichment (6-mer frequency, TF over GST control).

For the sequence TGCATT, the binding signal was 1.35 fold enrichment (6-mer frequency, TF over GST control).

CCTTTG: the binding signal was 1.17 fold enrichment (6-mer frequency, TF over GST control).

As to CTCACC, the binding signal was 1.08 fold enrichment (6-mer frequency, TF over GST control).

On to AATAGA, for which the binding signal was 1.17 fold enrichment (6-mer frequency, TF over GST control).

As to GAAACG, the binding signal is 1.34 fold enrichment (6-mer frequency, TF over GST control).

Take TATAAC: the binding signal was 1.19 fold enrichment (6-mer frequency, TF over GST control).

On to CGTTCA, for which the binding signal was 1.19 fold enrichment (6-mer frequency, TF over GST control).

In the case of TGCTGA, the binding signal was 1.01 fold enrichment (6-mer frequency, TF over GST control).

Regarding ACATGT, the binding signal was 1.14 fold enrichment (6-mer frequency, TF over GST control).

As to TCCGGG, the binding signal is 1.77 fold enrichment (6-mer frequency, TF over GST control).

On to GGCCTA, for which the binding signal is 1.17 fold enrichment (6-mer frequency, TF over GST control).

On to CGGCAT, for which the binding signal is 1.21 fold enrichment (6-mer frequency, TF over GST control).

For ATACTA, the binding signal is 1.11 fold enrichment (6-mer frequency, TF over GST control).

As to TCCCCG, the binding signal is 1.13 fold enrichment (6-mer frequency, TF over GST control).

Turning to CGAATT, the binding signal was 1.08 fold enrichment (6-mer frequency, TF over GST control).

Turning to TGCACT, the binding signal was 1.41 fold enrichment (6-mer frequency, TF over GST control).

Take TGATTC: the binding signal was 1.06 fold enrichment (6-mer frequency, TF over GST control).

TGCGCA: the binding signal is 1.07 fold enrichment (6-mer frequency, TF over GST control).

Consider AAGTGC, for which the binding signal is 1.36 fold enrichment (6-mer frequency, TF over GST control).

With ATTCAG, the binding signal is 1.02 fold enrichment (6-mer frequency, TF over GST control).

As to TGCCTG, the binding signal is 1.18 fold enrichment (6-mer frequency, TF over GST control).

As to CACCAC, the binding signal was 1.14 fold enrichment (6-mer frequency, TF over GST control).

With TCCACG, the binding signal is 1.06 fold enrichment (6-mer frequency, TF over GST control).

In the case of CCTATT, the binding signal was 1.59 fold enrichment (6-mer frequency, TF over GST control).

Take ACCTGA: the binding signal was 1.09 fold enrichment (6-mer frequency, TF over GST control).

For the sequence CTTACA, the binding signal is 1.24 fold enrichment (6-mer frequency, TF over GST control).

As for GAATCC, the binding signal is 1.08 fold enrichment (6-mer frequency, TF over GST control).

With ATCACT, the binding signal is 1.28 fold enrichment (6-mer frequency, TF over GST control).

TGGAAA: the binding signal was 1.23 fold enrichment (6-mer frequency, TF over GST control).

CTTACC: the binding signal was 1.19 fold enrichment (6-mer frequency, TF over GST control).

With CCCTGC, the binding signal is 1.2 fold enrichment (6-mer frequency, TF over GST control).

Consider TGACAC, for which the binding signal was 1.19 fold enrichment (6-mer frequency, TF over GST control).

Consider AACCAT, for which the binding signal was 1.13 fold enrichment (6-mer frequency, TF over GST control).

With CATGAT, the binding signal was 1.09 fold enrichment (6-mer frequency, TF over GST control).

On to CTAAAA, for which the binding signal was 1.15 fold enrichment (6-mer frequency, TF over GST control).
